High-throughput results as filed in PubChem.
Tcruzi prolif = inhibitors of T. cruzi proliferation; T. cruzi beta-gal in NIH3T3, GalScreen luminescence, 90 h; inhibition, % at 8.34 µM; hit rate 5.9% among 77,000; AID 624255;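 active = mean inhibition above about 93%, with at least 55% of replicates each passing it, limit read from the data, passing the limit was not always enough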
Pf Dd2 growth = blocks growth of Plasmodium falciparum Dd2 parasites | hit rate 2.3% among 94,000 | P. falciparum Dd2 growth, SYBR Green, 72 h; active compounds read low | activity change, % at 10 µM | AID 1159554; in the data active = activity change below about -80%
C diff HTS = blocks growth of Clostridium difficile; Clostridium difficile clinical isolate growth, OD600, 24 h; active compounds read low; growth activity, negative = inhibition, % at 16 µg/mL (by protocol); hit rate 0.25% among 86,000;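 active = mean growth activity at or below -80% and every replicate also at or below -80%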;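 note: 0% = DMSO wells and -100% = levofloxacin 16 µg/mL wells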
* = called active by the depositor; · = not tested or not shown. A selection: hits, their analogues and other compounds. The true share with any hit is near 6.7%.

SMILES | Tcruzi prolif | Pf Dd2 growth | C diff HTS
O=C(C[C@@H]1CC[C@H](NS(=O)(=O)c2ccccc2)[C@H](CO)O1)NCCN1CCCCC1 | 35 | 16 | 0
C[C@@H]1CN([C@H](C)CO)C(=O)c2cccc(NC(=O)c3ccc(-c4nccs4)cc3)c2O[C@H]1CN(C)Cc1ccc(-c2ccccc2)cc1 | 85 | -82* | -8
C[C@@H]1CN([C@@H](C)CO)C(=O)c2cccc(NC(=O)C3CCOCC3)c2O[C@@H]1CN(C)Cc1ccc(Oc2ccccc2)cc1 | 42 | -44 | 5
C[C@H]1CN([C@@H](C)CO)C(=O)c2cc(Br)cnc2O[C@H]1CN(C)C(=O)NC1CCCC1 | · | 17 | 2
CCNC(=O)C[C@@H]1CC[C@@H]2[C@H](COc3ccc(NC(=O)Cc4ccccc4)cc3C(=O)N2C)O1 | 11 | 1 | 2
C[C@@H]1CCCCO[C@H](CN(C)C(=O)Nc2cccc3ccccc23)[C@H](C)CN([C@H](C)CO)C(=O)c2cc(NC(=O)Cc3ccccc3)ccc2O1 | · | -84* | -2
COc1ccc(S(=O)(=O)Nc2ccc3c(c2)C(=O)N([C@@H](C)CO)C[C@H](C)[C@@H](CN(C)Cc2ccc(Cl)c(Cl)c2)OCCCC[C@@H](C)O3)cc1 | 18 | -91* | -5
CC(C)NC(=O)N1CCCCN2[C@H](C1)[C@H](c1ccc(C#C[C@H](C)O)cc1)[C@@H]2CO | 19 | 56 | -10
O=C(CC1CC1)N1CC(=O)N2[C@H](CO)[C@H](c3ccc(C#Cc4ccccc4)cc3)[C@@H]2C1 | · | -16 | -1
COc1ccc(CN(C)C[C@@H]2OCCCC[C@H](C)Oc3ccc(NC(=O)Nc4ccc(OC)cc4)cc3C(=O)N([C@@H](C)CO)C[C@H]2C)cc1 | -2 | -61 | ·
COc1cccc(-c2ccc3c(c2)[C@H]2[C@H](CCN2C(=O)NC2CCCCC2)[C@@H](CO)N3C)c1 | · | -35 | 13
C[C@H]1CN([C@@H](C)CO)S(=O)(=O)c2ccc(-c3ccc(C#N)cc3)cc2O[C@H]1CN(C)CC1CC1 | -48 | -91* | 5
CO[C@H]1CN(C)C(=O)c2cc(NS(=O)(=O)c3cn(C)cn3)ccc2OC[C@H](C)N(C)C[C@H]1C | -22 | 11 | -5
C[C@H](CO)N1C[C@H](C)[C@H](CN(C)C(=O)Nc2ccccc2)OCCCC[C@H](C)Oc2ccc(NS(=O)(=O)c3ccccc3)cc2C1=O | · | 17 | ·
C[C@@H]1CN([C@@H](C)CO)C(=O)c2cc(NC(=O)C3CCCCC3)ccc2O[C@@H](C)CCCCO[C@H]1CN(C)Cc1ccc(C(=O)O)cc1 | 6 | 18 | -1
OC[C@@H]1[C@@H](c2ccccc2)C2(CN(CC3CC3)C2)N1Cc1ccc(F)cc1 | · | -88* | 18
COc1ccc(NC(=O)N(C)C[C@@H]2Oc3ccc(NS(=O)(=O)c4ccc(Cl)cc4)cc3C(=O)N([C@@H](C)CO)C[C@@H]2C)cc1 | -33 | 32 | 1
O=C(C1CCOCC1)N1CC[C@@H]2[C@@H](CO)Nc3ccc(-c4cccc(F)c4)cc3[C@@H]21 | 58 | -15 | -6
CCCC(=O)N1CCC2(CC1)CN(Cc1ccc(Cl)cc1)[C@@H](CO)c1[nH]c3cc(OC)ccc3c12 | · | -84* | 13
CO[C@@H]1CN(C)C(=O)c2cc(NC(=O)C3CC3)ccc2OC[C@H](C)N(Cc2cccnc2)C[C@H]1C | 65 | · | ·
COCC(=O)Nc1ccc2c(c1)C(=O)N(C)C[C@@H](OC)[C@@H](C)CN[C@@H](C)CO2 | -42 | -9 | -10
CCCN(C)C[C@@H]1Oc2ncc(-c3ccccc3F)cc2C(=O)N([C@H](C)CO)C[C@@H]1C | 30 | -61 | 4
CC=Cc1ccc2n(c1=O)C[C@H]1[C@H](CO)[C@@H](C(=O)NC3CCC3)[C@@H]2N1Cc1ccccc1 (mixture of isomers) | 32 | 5 | 3
CCCNC(=O)N(C)C[C@@H]1Oc2cc(-c3ccncc3)ccc2S(=O)(=O)N([C@@H](C)CO)C[C@@H]1C | 30 | 0 | -2
COc1cccc(S(=O)(=O)N[C@@H]2C=C[C@H](CC(=O)NCc3ccc(F)cc3)O[C@@H]2CO)c1 | 32 | 7 | ·
SMILES | Tcruzi prolif | Pf Dd2 growth | C diff HTS
Cc1noc(C)c1NC(=O)N(C)C[C@@H]1OCCCC[C@H](C)Oc2ccc(NC(=O)C3CCCCC3)cc2C(=O)N([C@@H](C)CO)C[C@@H]1C | 12 | -46 | -1
COc1ccc(NC(=O)N(C)C[C@H]2OCCCC[C@H](C)Oc3ccc(NC(=O)Nc4cccc5ccccc45)cc3C(=O)N([C@H](C)CO)C[C@H]2C)cc1 | -23 | -86* | 3
COc1ccc(-c2ccc([C@@H]3[C@@H](CO)N4C(=O)CN(C(=O)C5CCCC5)C[C@@H]34)cc2)cc1 | · | -86* | -9
CO[C@@H]1CN(C)C(=O)c2ccc(NC(=O)NC(C)C)cc2OC[C@@H](C)N(Cc2ccccc2)C[C@H]1C | · | -85* | -8
COc1ccc(C#Cc2ccc([C@H]3[C@@H](CO)N4CCCCN(Cc5ccncc5)C[C@H]34)cc2)cc1 | 52 | -83* | 1
COc1ccc2c3c(n(C)c2c1)[C@H](CO)N(C(=O)NC(C)C)CC31CCN(Cc2nccs2)CC1 | · | -59 | -4
C[C@H](CO)N1C[C@H](C)[C@H](CN(C)Cc2ccc(C(=O)Nc3ccccc3N)cc2)Oc2ccc(NS(=O)(=O)c3ccc(Cl)cc3)cc2CC1=O | · | -83* | 1
CC=Cc1ccc2n(c1=O)C[C@@H]1[C@@H](CO)[C@H](C(=O)N3CCCCC3)N(C(=O)CC)[C@H]21 (mixture of isomers) | 27 | · | -3
COc1ccc2c3c(n(C)c2c1)[C@@H](CO)NCC31CCN(CC2CCCCC2)CC1 | · | -82* | -1
COc1ccc(S(=O)(=O)Nc2ccc3c(c2)C(=O)N([C@H](C)CO)C[C@@H](C)[C@H](CN(C)C(=O)NC2CCCCC2)OCCCC[C@H](C)O3)cc1 | · | -48 | -11
C[C@@H]1CCCCO[C@@H](CN(C)S(C)(=O)=O)[C@H](C)CN([C@@H](C)CO)C(=O)c2cc(NC(=O)c3ccncc3)ccc2O1 | 31 | 27 | ·
C[C@@H]1CN([C@@H](C)CO)C(=O)Cc2cc(NS(C)(=O)=O)ccc2O[C@@H]1CN(C)C(=O)NC1CCCCC1 | 28 | -2 | -1
C(=C\c1ccc(C2[C@@H]3CN(Cc4cccnc4)C[C@H]2N3)cc1)/c1ccccc1 (stereo partly drawn) | · | -90* | 14
